± gives the standard deviation of the averaged measurements.
Columns and labels:
DLD1 [1] = assay: cell viability (CellTiter-Glo) relative to plate median (fraction of plate median); higher = more viable cells; conditions: 5 µM; treatment time 24 h; reporter: 7TFP
Procedure, shortened: (§1)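 Each entry is a luminescence signal normalised to the plate median, averaged over independent replicates. The replicate count was two, and the cells were colorectal cancer lines with stable lentiviral TCF/Wnt firefly luciferase reporters exposed to library compounds at a final 5 µM for 24 h. Firefly luciferase and CellTiterGlo were measured on parallel plates.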

HCT116 = assay: as above; conditions: 5 µM; treatment time 24 h; reporter: TCF4/Wnt
Procedure, shortened: as §1

SW480 [2] = assay: as above; conditions: 5 µM; treatment time 24 h; reporter: 7TFP
Procedure, shortened: as §1

DLD1 [3] = assay: TCF/Wnt firefly luciferase reporter signal relative to plate median (fraction of plate median); higher = higher Wnt reporter signal; conditions: 5 µM; treatment time 24 h; reporter: 7TFP
Procedure, shortened: as §1

SW480 [4] = assay: as above; conditions: 5 µM; treatment time 24 h; reporter: 7TFP
Procedure, shortened: as §1

SMILES	cell viability (DLD1 [1])	cell viability (HCT116)	cell viability (SW480 [2])	TCF/Wnt firefly luciferase reporter signal (DLD1 [3])	TCF/Wnt firefly luciferase reporter signal (SW480 [4])
Nc1nnc(-c2cccc(Cl)c2Cl)c(N)n1	1.05 ± 0.05	1.04 ± 0.069	0.975 ± 0.05	0.923 ± 0.018	0.985 ± 0.036
Nc1nc(N)c2nc(-c3ccccc3)c(N)nc2n1	0.843 ± 0.047	0.898 ± 0.0042	0.956 ± 0.037	1.11 ± 0.085	1.05 ± 0.028
O=C(NC(Cc1cc(=O)[nH]c2ccccc12)C(=O)O)c1ccc(Cl)cc1 (stereo not given)	0.93 ± 0.0071	0.975 ± 0.026	0.931 ± 0.024	0.909 ± 0.064	0.818 ± 0.069
CC[C@H]1OC(=O)[C@H](C)[C@@H](O[C@H]2C[C@@](C)(OC)[C@@H](O)[C@H](C)O2)[C@H](C)[C@@H](O[C@@H]2O[C@H](C)C[C@H](N(C)C)[C@H]2O)[C@](C)(O)C[C@@H](C)[C@@H]2N[C@@H](COCCOC)O[C@H]([C@H]2C)[C@]1(C)O	1.02 ± 0.049	0.991 ± 0.027	0.931 ± 0.0028	0.975 ± 0.05	0.998 ± 0.045
Nc1ccc(C(=O)O)cc1	0.9785 ± 0.00071	0.996 ± 0.034	0.974 ± 0.013	1.03 ± 0.035	0.965 ± 0.12
CN/C(=N\CCSCc1nc[nH]c1C)NC#N	1.04 ± 0.021	1.12 ± 0.042	1.04 ± 0.021	1.12 ± 0.18	1.06 ± 0.042
COC1=C(O)C(=O)c2c(cc3oc(C(C)=O)c(O)c3c2O)C1=O	1.03 ± 0.055	1.07 ± 0.064	0.985 ± 0.064	1.05 ± 0.11	0.949 ± 0.027
CC(=O)O[C@@H]1CO[C@H]2O[C@H]3[C@@H](C(C=O)=C[C@H](O)[C@@H]4C5=C(C(C)C)CC[C@]5(C)CC[C@@]34C)[C@@]2(O)C1=O [Striatal B]	1 ± 0.17	0.89 ± 0.16	1.05 ± 0.021	1 ± 0.16	1.025 ± 0.0071
NCCCC[C@H](NC(=O)[C@H](Cc1ccc(O)cc1)NC(=O)[C@@H](N)CCCCN)C(=O)O	1.04 ± 0.064	0.967 ± 0.042	1.06 ± 0.035	1.05 ± 0.095	1.03
CCn1cc(C(=O)O)c(=O)c2cc(F)c(N3CCNCC3)nc21	1.05 ± 0.064	0.98 ± 0.071	1.05 ± 0.083	1.065 ± 0.0071	1.04 ± 0.028
O=C(O)c1c[nH]c2ccccc12 [Indole-3-carboxylic acid]	0.977 ± 0.011	0.868 ± 0.083	0.9405 ± 0.005	0.83 ± 0.12	0.968 ± 0.21
C[C@]12CC[C@@H]3c4ccc(O)cc4CC[C@H]3[C@@H]1CC[C@@H]2OC(=O)CCC1CCCC1	0.957 ± 0.044	1.01 ± 0.065	0.967 ± 0.04	1.17 ± 0.021	1.11
COc1ccc2c(c1)c(CC(=O)O)c(C)n2C(=O)c1ccc(Cl)cc1	1.01 ± 0.016	0.785 ± 0.33	1.03 ± 0.028	1.08 ± 0.014	1.1 ± 0.014
